Measurements: PubChem BioAssay (EPA / NIEHS)
Some structures have more than one record in an assay (separate samples or runs), and their calls can disagree. Active and inactive are the calls of the source. The calls were made as follows: active = hit-call score of the fitted dose curve at least 0.9, where 1 is the maximum; inactive = score below 0.9.

Assay: ATG_CRE_CIS: Attagene CIS-FACTORIAL HepG2 Assay for human cAMP Responsive Element (CRE) binding protein 3 (AID 2282926)
Conditions: HepG2 CRE cis-reporter, Attagene multiplexed mRNA; actives raise or lower the signal
Procedure: ATG_CIS is a cell-based, multiplexed-readout assay that uses HepG2, a human liver cell line, with measurements taken at 24 hours after chemical dosing in a 24-well plate.ATG_CRE_CIS is one of 52 assay component(s) measured or calculated from the ATG_CIS assay. It is designed to make measurements of mRNA induction, a form of inducible reporter, as detected with fluorescence intensity signals by Reverse transcription polymerase chain reaction (RT-PCR) and Capillary electrophoresis technology.Data from the assay component ATG_CRE_CIS was analyzed into 1 assay endpoint. This assay endpoint, ATG_CRE_CIS, was analyzed with bidirectional fitting relative to DMSO as the negative control and baseline of activity. Using a type of inducible reporter, measures of mRNA for gain or loss-of-signal activity can be used to understand the reporter gene at the transcription factor-level as they relate to the gene CREB3. Furthermore, this assay endpoint can be referred to as a primary readout, because this assay has produced multiple assay endpoints where this one serves a reporter gene function. To generalize the intended target to other relatable targets, this assay endpoint is annotated to the dna binding intended target family, where the subfamily is basic leucine zipper.
Human liver HepG2 cells are transiently transfected with multiple reporter transcription units (MRTUs) in 6-well plates using FuGene 6 reagent (Roche; 3 ml FuGene/1 mg DNA). The MRTU constructs are regulated by a cis-regulating element (promoter). […] A major difference between the CIS and TRANS system is that in CIS activities of endogenous TFs are measured, whereas the TRANS assay evaluates changes in activities of exogenous, chimeric NR-Gal4 proteins. […] At the end of 24 hour incubation, total RNA was isolated using TriZol reagent (Invitrogen). The isolated RNA is then reverse-transcribed using oligo(dT) primer and Mo-MLV reverse transcriptase (Invitrogen) with DNAse I (Ambion) treatment for 30 min. The one-tenth of the produced cDNA was amplified by PCR using Taq DNA polymerase (Invitrogen) and two reporter sequence-specific primers. The PCR products were fluorescently labeled by primer extension with 6-arboxyfluorescein (6-FAM) 5'-labeled reporter sequence-specific primer (2 min at 95 C, 20 s at 68 C and 10 min at 72 C) and these products were digested with 5U of HpaI (New England Biolabs) for 2h at 37 C. The fragments were purified using Qiaquick PCR columns (Qiagen), analyzed on an ABI 3130xL genetic analyzer (Applied Biosystems) with peak positions identified by using a set of X-rhodamine (ROX)-labeled MapMarker1000 molecular weight standards (BioVentures). The raw capillary electrophoresis data was processed using Attagraph software (Attagene).

Row | Structure (SMILES) | outcome | AC50
1 | O=C1CCCCC1 | inactive | 
2 | O=C1NC(=O)C(c2ccccc2)(c2ccccc2)N1 | inactive | 
3 | O=C(N[C@@H](c1ccccc1)[C@@H]1CCCCN1)c1cccc(C(F)(F)F)c1Cl |  | 25.4 µM (active)
4 | CC(C)(C)c1ccccc1 | inactive | 
5 | c1ccc2occc2c1 | inactive | 
6 | Cc1cn([C@H]2C=C[C@@H](CO)O2)c(=O)[nH]c1=O | inactive | 
7 | CCN(CC)CCOc1ccc(C(=C(Cl)c2ccccc2)c2ccccc2)cc1 | inactive | 12.8 µM (active)
8 | CC(=O)S[C@H](C(=O)N[C@H]1Cc2ccccc2[C@H]2CCC[C@@H](C(=O)O)N2C1=O)C(C)C | inactive | 
9 | CC(=O)OC1CC(C)OC(C)O1 (stereo not given) | inactive | 
10 | CC(C)NCC(O)c1ccc(O)c(O)c1 (stereo not given) | inactive | 
11 | CS(=O)(=O)c1ccc([C@@H](C[C@H]2CCC(=O)C2)C(=O)Nc2cnccn2)cc1Cl | inactive | 
12 | COC(=O)[C@H]1[C@H]2C[C@@H]3c4[nH]c5cc(OC)ccc5c4CCN3C[C@H]2C[C@@H](OC(=O)c2cc(OC)c(OC)c(OC)c2)[C@@H]1OC |  | 21.9 µM (active)
13 | N[C@@H](Cc1c[nH]c2ccccc12)C(=O)O | inactive | 
14 | CC(=O)O[C@]1(C(C)=O)CC[C@H]2[C@@H]3C=C(Cl)C4=CC(=O)[C@@H]5C[C@@H]5[C@]4(C)[C@H]3CC[C@@]21C | inactive | 
15 | CCCC[C@H]1CN(CC2CCOCC2)C(=O)OC12CCN(C1(C)CCN(C(=O)c3c(C)ncnc3C)CC1)CC2 | inactive | 
16 | Cc1occc(=O)c1O | inactive | 
17 | CCCCC(CC)COC(=O)CCCCCCCC(=O)OCC(CC)CCCC (stereo not given) | inactive | 
18 | CC1(C)C(=O)NC(=O)N1CO | inactive | 
19 | OCC(CO)n1cnc(-c2ccc(F)cc2)c1-c1ccnc(Oc2ccccc2)n1 | inactive | 
20 | NC=O | inactive | 

Row | Structure (SMILES) | outcome | AC50
21 | O=C(O)c1cccnc1 | inactive | 
22 | COC(=O)CCCC(=O)OC | inactive | 
23 | CCOCCOCCO | inactive | 
24 | O=C(O)CN(CC(=O)O)CC(=O)O | inactive | 
25 | CCCCCCCC(=O)OC | inactive | 
26 | CCCCC(CC)CO (stereo not given) | inactive | 
27 | C=CCCCCCCCCCCCC | inactive | 
28 | Oc1ccccc1O | inactive | 
29 | CN(C)C(=O)NC1(c2ccccc2)CCN(CCC[C@]2(c3ccc(Cl)c(Cl)c3)CCCN(C(=O)c3ccccc3)C2)CC1 |  | 4.22 µM (active)
30 | CCCCOC(=O)CCCCC(=O)OCCCC | inactive | 
31 | O=C1OC(c2ccc(O)cc2)(c2ccc(O)cc2)c2ccccc21 |  | 27.2 µM (active)
32 | CSc1ccc(Oc2ccc(S(N)(=O)=O)cc2CN(C)C)cc1C | inactive | 
33 | NCCOCCOCCN | inactive | 
34 | CC(=O)O | inactive | 
35 | CC(=O)[C@@]1(O)CC[C@H]2[C@@H]3CCC4=CC(=O)CC[C@]4(C)[C@H]3CC[C@@]21C | inactive | 
36 | CCc1nc(N)nc(N)c1-c1ccc(Cl)cc1 |  | 100 µM (active)
37 | CC(C)c1cccc(C(C)C)c1 | inactive | 
38 | CCCCCCCCCC[N+](C)(C)[O-] | inactive | 
39 | O=C(Oc1ccccc1)c1cccc(C(=O)Oc2ccccc2)c1 | inactive | 
